The values below come from the supplement of paper PMC12669797.

Each structure is given as a SMILES string. Where “and” joins values, the source holds several entries; their conditions need not be identical. Equal values may be shown once. Where a name gives a salt, the structure may show the parent alone. ± gives the standard deviation of the averaged measurements.

The first experiment relates to ES2. Briefly: cell viability relative to DMSO control (MTS) (fraction of DMSO control); higher = more viable cells / less growth inhibition. To be noted: 10 µM; 48 h. The method, boiled down:
(§1)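 TOV-21G and ES2 clear cell carcinoma cells were plated in 96-well plates at 5000 cells per well, grown for 24 h, and then exposed to a 367-compound […] library at a final concentration of 10 µM, with vehicle alone in control wells. An MTS assay (CellTiter 96 AQueous One Solution) was read 48 h later according to the manufacturer's protocol. Viability is reported as a fraction of the vehicle control.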
`Cc1ccc(NC(=O)c2cccc(N(C)C)c2)cc1NC(=O)c1ccc(O)cc1` had a cell viability of 0.951.
The same measure, in the same setting: then `Cc1cccc(-c2nn(C(=S)Nc3ccccc3)cc2-c2ccnc3ccccc23)n1`, with 0.872; and `CN(Cc1cnc2nc(N)nc(N)c2n1)c1ccc(C(=O)N[C@@H](CCC(=O)O)C(=O)O)cc1` [Methotrexate], with 1.16.
Same read-out and setting: next, `O=C(Cc1ccccc1)Nc1c2c(nc3ccccc13)N(Cc1ccccc1)CC2`: 0.96; `CC(C)n1nc(-c2cc3cc(O)ccc3[nH]2)c2c(N)ncnc21` [Torkinib]: 0.417.
Same read-out and setting: next, `CCN(CC)CCNC(=O)c1c(C)[nH]c(/C=C2\C(=O)Nc3ccc(Cl)cc32)c1C`: 0.254.
Take `COc1cccc(-c2cc(=O)c3ccccc3o2)c1N`: the cell viability is 0.798 and 0.451.
Still for that read-out and setting: then `Nc1ncn([C@@H]2O[C@H](CO)[C@@H](O)[C@H]2O)c(=O)n1` [Azacytidine], with 0.664; and `Nc1cccc(-c2cc3c(Oc4cccc(O)c4)ncnc3[nH]2)c1`, with 0.586; and `N#CC(=C(/N)Sc1ccccc1N)/C(C#N)=C(/N)Sc1ccccc1N`, with 0.685 and 0.748.
On the same count and under the same terms, then `Cc1c[nH]c(/C=C2\C(=O)Nc3ccccc32)c1CCC(=O)O`, with 1.1; and `CS(=O)(=O)c1ccc(C(=O)Nc2ccc(Cl)c(-c3ccccn3)c2)c(Cl)c1` [Vismodegib], with 0.967.
The same measure, in the same setting: then `COc1cc2ncc(-c3ccccc3)nc2cc1OC`, with 0.862 ± 0.058; and `C[S+]([O-])c1ccc(-c2nc(-c3ccc(F)cc3)c(-c3ccncc3)[nH]2)cc1` (stereo not drawn), with 0.916; and `O=c1oc2c(O)c(O)cc3c(=O)oc4c(O)c(O)cc1c4c23` [Ellagic acid], with 0.827.
Regarding `NC(=O)c1ccc2nc(-c3ccc(Oc4ccc(Cl)cc4)cc3)[nH]c2c1` [Chk2 inhibitor II], the cell viability was found to be 1.23.
Still for that read-out and setting: next, `CC(C)CC(=O)N[C@H](C(=O)N[C@H](C(=O)N[C@@H](CC(C)C)[C@@H](O)CC(=O)N[C@@H](C)C(=O)N[C@@H](CC(C)C)[C@@H](O)CC(=O)O)C(C)C)C(C)C` [Pepstatin A]: 0.807.
`C[C@@H]1C[C@H]2O[C@@H]2/C=C\C=C\C(=O)Cc2c(Cl)c(O)cc(O)c2C(=O)O1` [Radicicol] returned a cell viability of 0.533.
The same measure, in the same setting: next, `O=C1C(SCCO)=C(SCCO)C(=O)c2ccccc21`: 0.962.
On the same count and under the same terms, next, `CCOC(=O)C1=C(C)NC(=S)NC1c1cccc(O)c1` (stereo not drawn) [Monastrol]: 0.884; `CC(C)C[C@@H](N)[C@H](O)C(=O)N[C@H](C(=O)N[C@H](C(=O)N[C@@H](CC(=O)O)C(=O)O)C(C)C)C(C)C` [Amastatin]: 0.963; `Nc1nc2c(nc(Sc3ccc(Cl)cc3)n2C2O[C@@H]3CO[P+](O)(S)OC3[C@@H]2O)c(=O)[nH]1` (stereo partly drawn): 1.02 ± 0.17.

The test system of another experiment is TOV-21G. Described as above. The following applies: 10 µM; 48 h. Put shortly: as §1
The compound `Nc1ncnc2nc(-c3ccc(N4CCOCC4)nc3)cc(-c3cccc(Br)c3)c12` showed a cell viability of 0.484.
Same read-out and setting: then `NC1=N/C(=C2/CCNC(=O)c3[nH]ccc32)C(=O)N1` [Debromohymenialdisine (DBH)], with 1.12; and `CC(C)C[C@H](NC(=O)[C@@H](O)[C@H](N)Cc1ccccc1)C(=O)O` [Bestatin], with 1.13.
On the same count and under the same terms, then `CC(C)c1ccc2c(c1)c(SC(C)(C)C)c(CC(C)(C)C(=O)O)n2Cc1ccc(Cl)cc1`, with 0.959; and `Ic1cccc(CSc2nnc(-c3ccncc3)o2)c1` [GSK-3 inhibitor II], with 1.19; and `O=C(O)c1cc(NCc2cc(O)ccc2O)ccc1O` [Lavendustin C], with 1.17.
Still for that read-out and setting: next, `COc1ccc(Cl)cc1C(=O)NCCc1ccc(S(=O)(=O)NC(=O)NC2CCCCC2)cc1` [Glibenclamide]: 0.958; `Cc1ccc(NC(=O)c2ccc(CN3CCN(C)CC3)cc2)cc1Nc1nccc(-c2cccnc2)n1` [imatinib mesylate]: 1.09.
The compound `CC1=C(/C=C/C(C)=C/C=C/C(C)=C/C(=O)O)C(C)(C)CCC1` [tretinoin] gave a cell viability of 1.51.
The same measure, in the same setting: then `CC(C)c1cc(/C=C(\C#N)C(=O)NCCCc2ccccc2)cc(C(C)C)c1O`, with 0.938 ± 0.063; and `COc1ccc(CCN(C)CCCC(C#N)(c2ccc(OC)c(OC)c2)C(C)C)cc1OC` (stereo not drawn) [Verapamil], with 1.12; and `CSc1ccc(/C=C2/C(C)=C(CC(=O)O)c3cc(F)ccc32)cc1` [Sulindac sulfide], with 1.3.
Compound `COC(=O)[C@H](CC(C)C)NC(=O)c1ccc(NC[C@@H](N)CS)cc1-c1ccccc1` returned a cell viability of 0.633.
The same measure, in the same setting: then `O=C([O-])c1ccccc1O.[Na+]` [Sodium salicylate], with 1.27.
Still for that read-out and setting: then `Cc1ccc(NC(=O)c2cccc(N(C)C)c2)cc1NC(=O)c1ccc(O)cc1`, with 0.888; and `Cc1cccc(-c2nn(C(=S)Nc3ccccc3)cc2-c2ccnc3ccccc23)n1`, with 1.01; and `CN(Cc1cnc2nc(N)nc(N)c2n1)c1ccc(C(=O)N[C@@H](CCC(=O)O)C(=O)O)cc1` [Methotrexate], with 0.872.
`O=C(Cc1ccccc1)Nc1c2c(nc3ccccc13)N(Cc1ccccc1)CC2` registered a cell viability of 0.839.
For the compound `CC(C)n1nc(-c2cc3cc(O)ccc3[nH]2)c2c(N)ncnc21` [Torkinib], the cell viability turned out to be 0.38.
Still for that read-out and setting: next, `CCN(CC)CCNC(=O)c1c(C)[nH]c(/C=C2\C(=O)Nc3ccc(Cl)cc32)c1C`: 0.222.
Same read-out and setting: then `COc1cccc(-c2cc(=O)c3ccccc3o2)c1N`, with 0.852 and 0.84.
Compound `Nc1ncn([C@@H]2O[C@H](CO)[C@@H](O)[C@H]2O)c(=O)n1` [Azacytidine] showed a cell viability of 0.779.
Compound `Nc1cccc(-c2cc3c(Oc4cccc(O)c4)ncnc3[nH]2)c1` had a cell viability of 1.03.
In the case of `N#CC(=C(/N)Sc1ccccc1N)/C(C#N)=C(/N)Sc1ccccc1N`, the cell viability was 0.824 and 1.02.
In turn, `Cc1c[nH]c(/C=C2\C(=O)Nc3ccccc32)c1CCC(=O)O` came in with a cell viability of 1.08.
Turning to `CS(=O)(=O)c1ccc(C(=O)Nc2ccc(Cl)c(-c3ccccn3)c2)c(Cl)c1` [Vismodegib], the cell viability amounted to 0.897.
The same measure, in the same setting: then `COc1cc2ncc(-c3ccccc3)nc2cc1OC`, with 0.955 ± 0.13; and `C[S+]([O-])c1ccc(-c2nc(-c3ccc(F)cc3)c(-c3ccncc3)[nH]2)cc1` (stereo not drawn), with 0.908.
The same measure, in the same setting: next, `O=c1oc2c(O)c(O)cc3c(=O)oc4c(O)c(O)cc1c4c23` [Ellagic acid]: 0.935; `NC(=O)c1ccc2nc(-c3ccc(Oc4ccc(Cl)cc4)cc3)[nH]c2c1` [Chk2 inhibitor II]: 1.1.
Still for that read-out and setting: then `CC(C)CC(=O)N[C@H](C(=O)N[C@H](C(=O)N[C@@H](CC(C)C)[C@@H](O)CC(=O)N[C@@H](C)C(=O)N[C@@H](CC(C)C)[C@@H](O)CC(=O)O)C(C)C)C(C)C` [Pepstatin A], with 1.18; and `C[C@@H]1C[C@H]2O[C@@H]2/C=C\C=C\C(=O)Cc2c(Cl)c(O)cc(O)c2C(=O)O1` [Radicicol], with 0.37.
`O=C1C(SCCO)=C(SCCO)C(=O)c2ccccc21` had a cell viability of 0.861.
As to `CCOC(=O)C1=C(C)NC(=S)NC1c1cccc(O)c1` (stereo not drawn) [Monastrol], the cell viability worked out at 0.853.
Same read-out and setting: next, `CC(C)C[C@@H](N)[C@H](O)C(=O)N[C@H](C(=O)N[C@H](C(=O)N[C@@H](CC(=O)O)C(=O)O)C(C)C)C(C)C` [Amastatin]: 1.02; `Nc1nc2c(nc(Sc3ccc(Cl)cc3)n2C2O[C@@H]3CO[P+](O)(S)OC3[C@@H]2O)c(=O)[nH]1` (stereo partly drawn): 0.856 ± 0.084.
